# ChEMBL document CHEMBL3988442, “University of Dundee, Small-Polar-MMV Screening Library” (2021)
# The whole screen tested about 48,000 compounds, of which about 13,000 (27%) showed an effect of 50% or more. Some of the results follow.
# Test system: Wolbachia pipientis
# Test: Anti-Wolbachia Cell-Based Screen
# Assay type: functional
# Design: scale not given: in the data most compounds retested in dose-response had high values
# Conditions: 5 µM
row,Structure (SMILES),Percent Effect [%]
1,Cn1cccc1CNCc1nnc2n1CCCC2C(F)(F)F (centres undefined),-16.29
2,O=C(c1ccccn1)N1CCC(Cc2cnc3[nH]ccc3c2)CC1,136.1
3,COC(=O)N1CCCC(NC(=O)NCc2cccc(C)n2)C1 (centres undefined),-5.43
4,CS(=O)(=O)N1CCN(C(=O)c2[nH]c3ccc(Cl)cc3c2Cl)CC1,-22.4
5,COc1cc(CNC(=O)N2CCCC2c2cc(C)no2)ccn1 (centres undefined),-13.9
6,CC(=O)N1N=C(Cc2ccccc2)OC1C(=O)NCC(=O)OC(C)(C)C (centres undefined),112
7,Fc1ccc(-c2noc([C@@H]3Cc4nc[nH]c4CN3)n2)cc1,-11.77
8,CSc1ccc(NC(=O)Nc2ccc3c(c2)N(S(C)(=O)=O)CC3)cc1,-6.619
9,COc1cc(NC(=O)C2CC(=O)N(c3cccc(F)c3)C2)ncn1 (centres undefined),-6.208
10,Cc1ccc2c(c1)c(CNC(=O)C1CC(=O)N(C3CC3)C1)nn2C (centres undefined),1.98
11,CNC(=O)Cc1noc(-c2cc3c(s2)CCC(C)(C)C3)n1,-4.639
12,CCOCCN1CCn2c(C)nnc2C1,4.517
13,COCC(C)N1CCc2onc(-c3ccc(C(F)(F)F)cc3)c2C1 (centres undefined),-24.24
14,CN(CCC1CCOCC1)C(=O)C1CCC(=O)N(Cc2ccccn2)C1 (centres undefined),12.01
15,CNC(=O)CN1C(=O)CCC12CCCN(CCc1ccccc1)C2 (centres undefined),-21.16
16,CN(Cc1ccccc1)C(=O)CCN1CCC2(CC1)[C@H](O)C[C@@H]2O,-5.462
17,CCc1nc(C2CCCN2C(=O)C2=COCC2)no1 (centres undefined),-4.333
18,O=C(CN1CC(c2nc(C3CC3)no2)C1)NCC1CCCO1.O=C(O)C(=O)O (centres undefined),11.2
19,COCCNC(=O)Cn1nc(C(C)C)c2cnn(C(C)(C)C)c2c1=O,-0.4126
20,Cc1cnc(CNC2CCc3nc(C(C)C)nn3C2)cn1 (centres undefined),130.4
21,Cc1cc(NC(=O)N2CCN(C)CC2C)n(C(C)(C)C)n1 (centres undefined),-1.035
22,CSc1ccc(OCCN2CCNC(=O)C2C)cc1 (centres undefined),111.5
23,CC(C)NC(=O)[C@H]1CCS(=O)(=O)[C@@H]2CN(c3ncccn3)C[C@H]12,-3.711
24,O=C(NCc1ccc(CN2CCCC2)cc1)NCc1ccon1,-9.348
25,Cc1ccc2nc(C3CCCN(Cc4ccccc4)C3)nc(O)c2c1 (centres undefined),104.3
26,O=C(c1ccoc1)N1CCC(NCc2ccccc2-n2ccnc2)CC1,2.985
27,Cn1c(-c2ccc(F)cc2)cn2cc(C(=O)N3CCC(N)C3)nc2c1=O (centres undefined),-3.321

row,Structure (SMILES),Percent Effect [%]
1,Cc1nc2c(c(N[C@H](C(N)=O)C(C)C)n1)Cc1ccccc1OC2,105
2,Cc1nc(O)cc(CCNC(=O)c2ccc(CN3CCCCC3)cc2)n1,2.411
3,Cc1nc(CCC(=O)NCC(N)=O)cc(C2CCNCC2)n1,128.9
4,COc1ccc(Oc2ccc(C(F)(F)F)cn2)cc1CN1CCCC1,-1.522
5,CC(NC(=O)c1cccs1)C(=O)NS(=O)(=O)Cc1ccc(C#N)cc1 (centres undefined),0.007489
6,CCC(CNC(=O)Nc1cnn(CC)c1)N1CCc2ccccc2C1 (centres undefined),115.3
7,O=C(Cc1ccccc1)N1CCC(c2nnc(-c3ccccn3)o2)CC1,100.4
8,O=c1c2c(ncn1CCO)nc1n2CCC1,3.555
9,O=C(O)C(F)(F)F.O=C(O)C(F)(F)F.c1cncc(CN2Cc3nccn3CC(Cn3cccn3)C2)c1 (centres undefined),90.07
10,CC(C)(CO)Nc1cc(-c2ccncc2)ncn1,106.2
11,O=C(CNc1cccc(CC(F)(F)F)c1)NCc1ccco1,5.703
12,COCC1CN(CC2CC2)Cc2nn(C)cc21.O=C(O)C(F)(F)F (centres undefined),-11.2
13,CN(C)CCn1c(=O)oc2ccc(NC(=O)C3CCCO3)cc21 (centres undefined),1.023
14,CC(CO)CSc1ncnc2[nH]ncc12 (centres undefined),8.493
15,COc1ccc(C(CN2CCN(C)CC2)Nc2ncccn2)cc1 (centres undefined),-1.255
16,CC(C)n1c(C2CCCN(CC(=O)NC3CC3)C2)nc2ccccc21 (centres undefined),-1.015
17,CN1C(=O)C(c2ccccc2)CC12CCN(CCOCCO)CC2 (centres undefined),13.34
18,COCCN1C[C@H]2CN(C(=O)C3CC3)CCN2C1=O,0.212
19,O=C1CCCN1Cc1ncn2c1CN(C(=O)C1CC=CC1)CCC2,99.96
20,Cc1n[nH]c(C)c1NC(=O)CN(CC(O)c1ccc(F)cc1)C1CC1 (centres undefined),-1.217
21,CNC(=O)C1CN(c2ncccn2)CCN1Cc1ccccc1 (centres undefined),91.24
22,CS(=O)(=O)NCc1cn2c(n1)CN(Cc1cccnc1)CC2.O=C(O)C(F)(F)F.O=C(O)C(F)(F)F,116.6
23,CC(C)CN1C[C@H](COCc2ccccc2)Oc2ncccc2C1=O,89.35
24,Cc1ccc(C)c(C(=O)NCC(c2cccn2C)N2CCCCCC2)c1 (centres undefined),114.5
25,O=C(c1cc(COc2ccc3c(c2)OCO3)[nH]n1)N1CCCC1,-5.101
26,Cc1c(NC(C)C(C)C)cccc1C(=O)NCc1nnc(C)n1C (centres undefined),0.4576
27,COCCN1CCC(NC(=O)NCC2(c3ccccc3)CC2)C1 (centres undefined),-5.464
